Source: PubChem BioAssay (NCI)
Compounds without any hit were thinned out: in the full panel of roughly 83,000, 20% have a hit.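 Percent growth is the endpoint: 0 to 100 indicates growth inhibition (40 means 60% inhibition), 0 means no net growth, and negative values indicate cell death.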 Unmarked numbers belong to inactive results. Active and inactive are the calls of the source. How the source made its calls: active means growth percent below 10; inactive means the rest.

The compounds below were run on MDA-MB-468 breast (assay: NCI-60 one-dose screen, 48 h (100 = growth as untreated, 0 = no growth, -100 = all killed)). Conditions: 10 µM unless noted.

SMILES | growth
COc1cc(CN(CCC(O)N2CCCC2=O)Cc2ccc3c(c2)OCO3)cc(OC)c1OC (centres undefined) | 119%
Cc1csc(Nc2cccc(Nc3nc(C)cs3)c2)n1 | 47.6%
COc1cc2c(cc1OC)[C@H](C(=O)O)[C@@H](c1ccc(OC(C)C)c(OC)c1)N(C)C2=O | 105%
O=C(O)c1ccccc1Nc1cccc(S(F)(F)(F)(F)F)c1 | 111%
O=C(N/N=C/c1ccc(O)c(O)c1)c1sc2ccccc2c1Cl | 88.8%
COc1ccc(-c2cc(-c3ccc(Cl)cc3)c(C#N)c(=O)n2CCCCCC(=O)Nc2ccccc2N)cc1 | 53.1%
C=CC[C@]1(O)CC[C@H]2[C@@H]3CCc4cc(O)ccc4[C@H]3CC[C@@]21C | 87.4%
Cc1ccc(NC(=S)N2CCOCC2)cc1C | 83.5%
Cc1ccc(/C=C/CC(=O)Nc2ccc(C(=O)Nc3ccc(F)cc3N)cc2)cn1 | 53.5%
CCc1nn2c(-c3ccccc3)c(-c3cc(OC)c(OC)c(OC)c3)nc2s1 | 66%
O=C(CSc1nc2sc3c(c2c(=O)n1-c1ccc(Cl)cc1)CCCC3)NNC(=O)Nc1cccc(C(F)(F)F)c1 | 8.29% (active)
CC[C@@H](C(=O)[C@@H](C)[C@@H](O)[C@H](C)[C@@H]1O[C@@H]([C@@H](CC)C(=O)ONC(=O)c2ccccc2O)CC[C@@H]1C)C1O[C@]2(C=CC(=O)[C@]3(CC[C@@](C)([C@H]4CC[C@](O)(CC)[C@H](C)O4)O3)O2)[C@H](C)C[C@@H]1C (some centres undefined) | 16.4%
CC[C@@H]1O[C@H](O[C@@H](c2cnc[nH]2)[C@H](NC(=O)c2nc([C@H](CC(N)=O)NC[C@@H](N)C(N)=O)nc(N)c2C)C(=O)N[C@H](C)[C@H](O)[C@H](C)C(=O)N[C@@H](C(=O)NCCc2nc(-c3nc(C(=O)NCCCCN=C(N)N)cs3)cs2)[C@@H](C)O)[C@H](O[C@@H]2O[C@H](CO)[C@H](O)[C@H](OC(N)=O)[C@@H]2O)[C@H](C)[C@@H]1C | 57%
CCN(C(=O)CN1CCN(c2cc3c(cc2F)c(=O)c(C(=O)O)cn3C2CC2)CC1)c1nc(-c2ccc(OC)cc2)cs1 | 60.9%
Cc1ccc(Cl)cc1N1C(=O)CC(Sc2ccccc2N)C1=O (centres undefined) | 108%
CCN1C2CCC1/C(=C\c1ccc(F)cc1)C(=O)/C2=C/c1ccc(F)cc1 | 11.1%
O=C1/C(=C\c2ccc(Br)cc2)CN(C(=O)c2ccccc2F)C/C1=C\c1ccc(Br)cc1 | -54.1% (active)

SMILES | growth
O=C1c2ccccc2C23C(=C(c4cncnc4)c4ccccc42)CCCN13 (centres undefined) | 93.3%
O=C(O)c1cn(C2CC2)c2cc(N3CCN(Cc4ccc5ccccc5c4O)CC3)c(F)cc2c1=O | 39.2%
NN1CCOC(c2ccccc2)C1 (centres undefined) | 113%
CCOc1ccc(S(=O)(=O)c2ccc(C)cc2)c2c1no[n+]2[O-] | 103%
Cc1ccccc1Nc1cc(O)c2c(=O)cc(-c3ccccc3)oc2c1 | -2.12% (active)
O=C(N/N=C/c1cc([N+](=O)[O-])ccc1O)c1cccc2ccccc12 | -8.62% (active)
O=c1oc2ccc(F)cc2c(=O)n1-c1ccc(Br)cc1F | 0.698% (active)
C#CCN(C)CCCOc1ccc(NC(=O)CCCCCCCCC(=O)NO)cc1Cl | 27.6%
CC(C)N1C(=O)S/C(=C2/SC(=O)N(C(C)C)C2=O)C1=O | 94.5%
N#Cc1c(N)nc2c(nnn2-c2cccc(C(F)(F)F)c2)c1N | 76.4%
O=C(c1ccc(O)cc1)[C@@H]1CN[C@@]2(C(=O)Nc3ccccc32)[C@H]1c1ccc(F)cc1 | 97.5%
O=C(Nc1ccccc1S)c1ccccc1 | 115%
Fc1ccc2nc(-c3cc(-c4ccc5c(c4)OCO5)n[nH]3)[nH]c2c1 | 46.7%
COc1ccc(NC(=O)[C@H](C)N)cc1C(=O)Nc1cccc(-c2cc(=O)c3c(OC)c(OC)c(OC)cc3o2)c1 | 58.5%
O=c1c(/C=C/c2c(O)ccc3ccccc23)nnc2sc(-c3cccc([N+](=O)[O-])c3)nn12 | 40.9%
CCOc1nc(-c2ccccc2)cc2c(O)c(-c3nnco3)[nH]c(=O)c12 | 16.6%
O=S(=O)(Nc1ccc2ccccc2c1)N1CCCCC1 | 12.8%
